Compound activity (PubChem BioAssay)
NTR1 ag: agonists of human neurotensin receptor NTR1 | 0.17% of 330,000 active | NTR1-U2OS beta-arrestin-GFP spot imaging, agonist mode | P30989 | activation, % at 20 µM;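 active = activation at or above 40% of the spot to cytoplasm intensity ratio, with at least 20 cells analyzed; inconclusive = wells under 20 cells, flagged as cytotoxic or low count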;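 also: 0% = DMSO without peptide and 100% = 100 nM NTR1 peptide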
Exocytosis inh: lytic granule exocytosis inhibition | TALL-104 LAMP-1 surface exposure, flow cytometry; cells stimulated with thapsigargin and PMA | inhibition, % at 10 µM | 0.66% of 360,000 active;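 active = inhibition above about 55%, limit read from the data; inconclusive = no clear call, values can overlap the other calls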
ABHD5 PLIN5 PPI: blocks binding of human ABHD5 to perilipin-5. Q00G26+Q8WTS1. Split G. princeps luciferase complementation, luminescence, 4 h. inhibition, % at 4 µM. 0.78% of 360,000 active;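 active = inhibition above the mean inhibition across every tested compound plus 3 SD, cut at about 22% in these data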;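 also: 0% = DMSO only wells and the 100% control is not disclosed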
HTR2A ag: activates the mouse 5-HT2A serotonin receptor. CHO-K1 mHTR2A beta-arrestin complementation, luminescence; percent of 30 µM serotonin response. activation, % at 7.6 µM. 0.66% of 360,000 active. AID 624169;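 active = activation above a run cutoff, the mean activation of all tested compounds plus 3 SD, cut at about 14% in these data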;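 also: 0% = plate median of compound wells and 100% = 30 µM serotonin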
Target sequence (P35363 whole entry, looked up): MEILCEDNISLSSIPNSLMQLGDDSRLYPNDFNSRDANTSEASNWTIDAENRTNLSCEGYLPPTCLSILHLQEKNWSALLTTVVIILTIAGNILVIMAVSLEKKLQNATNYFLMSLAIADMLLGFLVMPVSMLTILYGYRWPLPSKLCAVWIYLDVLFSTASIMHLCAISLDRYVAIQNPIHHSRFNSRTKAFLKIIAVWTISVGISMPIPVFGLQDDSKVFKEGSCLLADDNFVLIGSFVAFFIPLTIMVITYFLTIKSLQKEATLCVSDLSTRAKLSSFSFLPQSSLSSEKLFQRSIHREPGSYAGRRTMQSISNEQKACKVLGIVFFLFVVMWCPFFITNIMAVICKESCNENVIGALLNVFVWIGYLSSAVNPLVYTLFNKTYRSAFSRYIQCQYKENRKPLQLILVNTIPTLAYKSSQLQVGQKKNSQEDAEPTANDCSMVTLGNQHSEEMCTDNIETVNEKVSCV
B2AR ag: agonists of human beta-2 adrenergic receptor inducing internalization; Am2.2-beta2AR cells, FAP receptor internalization, flow cytometry; 0.43% of 340,000 active; response, % (concentration not given with the values); P07550; AID 504454;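 active = response above a set limit, near 3 SD of response in nonfluorescent compounds, cut at about 42% in these data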
NTR1 ag confirm: NTR1 (human) agonism, confirmed | 38% of 480 active | activation, % at 20 µM | NTR1-U2OS beta-arrestin-GFP translocation imaging | shares compounds with NTR1 ag;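 active = mean activation at 20 µM of at least 40%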;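 also: 0% = DMSO without peptide and 100% = 100 nM NTR1 peptide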
An asterisk follows results filed as active. Hits are enriched below; roughly 2.3% of the tested compounds scored in any of these assays.

O=C1/C(=C/Nc2cccc([N+](=O)[O-])c2)CCc2ccccc21 was read as NTR1 ag 9, Exocytosis inh 89*, ABHD5 PLIN5 PPI -16, HTR2A ag -6 and B2AR ag -7.
Screening COC(=O)c1ccc(-n2c(C)cc(C(=O)CSc3cccc[n+]3[O-])c2C)cc1 returned NTR1 ag 0, Exocytosis inh -8, ABHD5 PLIN5 PPI 5, HTR2A ag 1 and B2AR ag 3.
Screening CCOc1ccc(CN(C)C(=O)[C@H](Cc2ccccc2)NC(=O)OCc2ccccc2)cc1OC returned NTR1 ag 1, Exocytosis inh 56*, ABHD5 PLIN5 PPI 5, HTR2A ag -1 and B2AR ag 15.
For CC(=O)c1ccc(N2CCN(C(=O)c3ccc(NC4=NC5CS(=O)(=O)CC5S4)cc3)CC2)cc1 (stereo not drawn) the results were NTR1 ag 0, Exocytosis inh -4, ABHD5 PLIN5 PPI -4, HTR2A ag 3 and B2AR ag 0.
For CC(OC(=O)C1=COCCO1)C(=O)Nc1ncc(Cl)cc1Cl (stereo not drawn) the results were NTR1 ag 1, Exocytosis inh 0, ABHD5 PLIN5 PPI 3, HTR2A ag -3 and B2AR ag -1.
O=C(N/N=C/c1cn(-c2ccccc2)nc1-c1cc2ccccc2o1)c1cccnc1 was read as NTR1 ag 40*, Exocytosis inh 75*, ABHD5 PLIN5 PPI 1, HTR2A ag -5, B2AR ag 25 and NTR1 ag confirm 62*.
`COc1cccc(C(=O)Nc2ccc(-c3nc4ccccc4o3)c(O)c2)c1` gave NTR1 ag 7, Exocytosis inh 3, ABHD5 PLIN5 PPI -4, HTR2A ag 6 and B2AR ag 19.
`c1ccc(C(c2ccccc2)N2CCN(c3nc4ccccc4n4cnnc34)CC2)cc1` gave NTR1 ag 42* and NTR1 ag confirm 50*.
`CNC(=O)/C(C#N)=C/c1c(N(Cc2ccccc2)Cc2ccccc2)nc2c(C)cccn2c1=O` gave Exocytosis inh 2, ABHD5 PLIN5 PPI 7, HTR2A ag 4 and B2AR ag 60*.
For COC(=O)C1=C(C)N(Cc2ccccc2)C(=NCc2ccccc2)N[C@H]1c1cccc(C(F)(F)F)c1 the results were NTR1 ag 44*, Exocytosis inh -12, ABHD5 PLIN5 PPI 2, HTR2A ag 5, B2AR ag 28 and NTR1 ag confirm 75*.
For O=S1(=O)CCN(C(CCO)c2cccc(C(F)(F)F)c2)CC1 (stereo not drawn) the results were NTR1 ag 3, Exocytosis inh -2, ABHD5 PLIN5 PPI -2, HTR2A ag 0 and B2AR ag 0.
O=C(CN(C(=O)c1ccc(Cl)cc1)N1C(=O)C2CCCCC2C1=O)c1ccc(Cl)cc1 (stereo not drawn) was read as NTR1 ag 52*, Exocytosis inh 0, ABHD5 PLIN5 PPI -2, HTR2A ag 2, B2AR ag 1 and NTR1 ag confirm 47*.
For CN(Cc1cccs1)C(=O)COc1ccc(-c2nnco2)cc1 the results were NTR1 ag 0, Exocytosis inh -1, ABHD5 PLIN5 PPI 2, HTR2A ag 0 and B2AR ag 15.
Screening CC(C)C[C@@H](CN1CCC[C@@H]1CN1C(=S)NC[C@@H]1Cc1ccccc1)N1C[C@H](Cc2ccc(O)cc2)N(CC2CCCCC2)C1=S returned Exocytosis inh 2, ABHD5 PLIN5 PPI 2 and HTR2A ag 4.
Screening CCN1CCN(C(=O)CN(C)S(=O)(=O)c2ccc(Cl)cc2)CC1 returned NTR1 ag -1, Exocytosis inh 0, ABHD5 PLIN5 PPI -2, HTR2A ag -3 and B2AR ag -4.
For COc1ccc(C2(C)NC(=O)N(CC(=O)c3cc(C)n(C4CC4)c3C)C2=O)cc1 (stereo not drawn) the results were NTR1 ag 7, Exocytosis inh 3, ABHD5 PLIN5 PPI -2, HTR2A ag -8 and B2AR ag 0.
CCc1nc(CN2CCCC(C(=O)c3ccc4c5c(cccc35)CC4)C2)c(C)[nH]1 (stereo not drawn) was read as NTR1 ag -1, Exocytosis inh 3, ABHD5 PLIN5 PPI 13, HTR2A ag -1 and B2AR ag 11.
Screening O=C(Nc1nc(-c2nc3ccccc3s2)cs1)C1COc2ccccc2O1 (stereo not drawn) returned NTR1 ag 41*, Exocytosis inh 0, ABHD5 PLIN5 PPI 1, HTR2A ag -7, B2AR ag 15 and NTR1 ag confirm -3.
Screening COc1ccc(CCNc2ccc(C(CC(N)=O)NC(=O)Cc3cccc4ccccc34)cc2[N+](=O)[O-])cc1 (stereo not drawn) returned NTR1 ag 48*, Exocytosis inh -1, ABHD5 PLIN5 PPI -9, HTR2A ag -4, B2AR ag 7 and NTR1 ag confirm 10.
For CCn1c(SCC(=O)NC2=NCCS2)nnc1C(C)NC(=O)c1ccc(Cl)cc1 (stereo not drawn) the results were NTR1 ag 42*, Exocytosis inh 4, ABHD5 PLIN5 PPI -2, HTR2A ag -2, B2AR ag 0 and NTR1 ag confirm -1.
For CCCCCC1CC(=O)NC1(C(=O)OCC)C(=O)OCC (stereo not drawn) the results were Exocytosis inh 21, ABHD5 PLIN5 PPI 0, HTR2A ag 2 and B2AR ag 5.
For O=C1NC[C@@H](Cc2cccc3ccccc23)N(CCCCC2CCCCC2)C1=O the results were NTR1 ag 41*, Exocytosis inh 4, ABHD5 PLIN5 PPI 0, HTR2A ag 3, B2AR ag 7 and NTR1 ag confirm -2.
For COc1ccc(CNCc2c(F)cccc2F)cc1OC the results were NTR1 ag 0, Exocytosis inh 10, ABHD5 PLIN5 PPI -3, HTR2A ag 0 and B2AR ag -1.
Screening CCc1nc2sc(C#N)c(N)c2c2c1CCCC2 returned NTR1 ag 4, Exocytosis inh 2, ABHD5 PLIN5 PPI -9, HTR2A ag 2 and B2AR ag 17.
`CN(C)CCCN(C(=O)c1ccc(Cl)s1)c1nc2cc3c(cc2s1)OCO3` gave NTR1 ag 1, Exocytosis inh 48, ABHD5 PLIN5 PPI 10, HTR2A ag -6 and B2AR ag 23.
`O=Cc1ccc(Sc2nnc(-c3ccccc3)o2)c([N+](=O)[O-])c1` gave NTR1 ag inconclusive, Exocytosis inh 3, ABHD5 PLIN5 PPI -1, HTR2A ag 0, B2AR ag 2 and NTR1 ag confirm 8.
For Cc1cccc(C)c1-n1nnnc1-c1nc2cc(Br)ccc2[nH]c1=O the results were Exocytosis inh 77*, ABHD5 PLIN5 PPI 5 and HTR2A ag -3.
